Out of some 4,700 compounds screened, about 760 (16%) were called active.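 Rule for the calls: active = inhibition above a cutoff derived from the DMSO control wells (cut at about 28% in these data); inactive = the rest.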 Only a sample is shown.

Chain of Microphthalmia-associated transcription factor (Homo sapiens) (O75030 whole entry, looked up): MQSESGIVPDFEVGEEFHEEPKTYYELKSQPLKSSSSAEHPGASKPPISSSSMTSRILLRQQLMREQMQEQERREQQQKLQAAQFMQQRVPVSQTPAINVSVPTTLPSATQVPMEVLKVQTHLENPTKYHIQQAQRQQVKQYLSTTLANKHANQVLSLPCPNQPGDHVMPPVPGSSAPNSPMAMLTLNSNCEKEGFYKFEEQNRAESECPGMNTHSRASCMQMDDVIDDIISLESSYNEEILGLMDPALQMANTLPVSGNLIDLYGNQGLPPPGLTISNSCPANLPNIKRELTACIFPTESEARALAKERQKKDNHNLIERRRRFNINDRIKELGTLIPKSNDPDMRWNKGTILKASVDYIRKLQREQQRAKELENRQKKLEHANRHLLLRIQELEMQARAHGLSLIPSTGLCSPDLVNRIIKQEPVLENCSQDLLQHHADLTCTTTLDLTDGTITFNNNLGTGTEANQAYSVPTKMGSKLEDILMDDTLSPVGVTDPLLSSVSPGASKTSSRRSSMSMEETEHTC

This test has as its target Microphthalmia-associated transcription factor (Homo sapiens) (UniProt O75030). The test can be described thus: blockers of human MITF dimerization – biochemical, AlphaScreen, triplicate, confirmation (AID 1259372). The following applies: AlphaScreen MITF homodimerization, biotin/His-MITF beads; at 2.6 µM; active compounds read high. In general terms: In Alpha technology, singlet oxygen from a donor bead excites a nearby acceptor bead.
One may read the inhibition as the change of the read-out against control, counted positive when it falls. Turning to `CCOC(=O)C1C2NC(=S)N(CC)C1(C)Oc1ccc(Cl)cc12` (stereo not given), the inhibition is 33.4% (active).

Consider `CN1CCC(N(C)c2ncnc3scc(-c4ccc(Cl)cc4)c23)CC1`, for which the inhibition is -5.93% (inactive).

On to `CCC(C)N1CCN(Cc2ccc(SC)cc2)CC1` (stereo not given), for which the inhibition is 3.6% (inactive).

For the molecule `CCC(C)N1CCN(Cc2cccc(OC)c2)CC1` (stereo not given), the inhibition is 13.4% (inactive).

Take `CCC(CC)N1CCN(Cc2ccc(F)cc2)CC1`: the inhibition was 3.06% (inactive).

As to `CSc1ccccc1NC(=O)CN(C)CC(=O)Nc1ccc(C#N)c(Cl)c1`, the inhibition was 4.26% (inactive).

Regarding `COc1cc(NC(=O)CCc2nc(C3=CCN(C)CC3)no2)cc(OC)c1OC`, the inhibition was 66.9% (active).

As for `CCOC(=O)C1C2NC(=S)N(c3ccc(F)cc3)C1(C)Oc1c(OCC)cccc12` (stereo not given), the inhibition is 24.2% (inactive).

For the molecule `Fc1ccccc1CN1CCN(Cc2ccccc2F)CC1`, the inhibition was 4.39% (inactive).

In the case of `COc1ccc(CN2CCN(Cc3ccccc3)CC2)cc1C`, the inhibition was -1.48% (inactive).

(Values after PubChem BioAssay AID1259372 (The Scripps Research Institute Molecular Screening Center, 2018).)
